The record followed here is ChEMBL document CHEMBL1961873, “Compounds: GSK PKIS; Assays: Nanosyn kinase panel” (2012).

As usually defined, the inhibition is the relative decrease from the control value, in per cent.

In experiment [1] the test system is Epidermal growth factor receptor (Homo sapiens), P00533 [T790M]. The note with it: at 1 µM.
For experiment [2], the system named is Epidermal growth factor receptor (Homo sapiens), P00533 [L858R,T790M]. To be noted: at 0.1 µM.
For experiment [3] the test system is unchanged. To be noted: at 1 µM.
Experiment [4] addresses Ephrin type-A receptor 2 (Homo sapiens) (UniProt P29317). The note with it: at 0.1 µM.
For experiment [5] the target is unchanged. The note with it: at 1 µM.
In experiment [6] the target is T1, Ephrin type-A receptor 3 (Homo sapiens) (UniProt P29320).
T1 sequence (whole entry): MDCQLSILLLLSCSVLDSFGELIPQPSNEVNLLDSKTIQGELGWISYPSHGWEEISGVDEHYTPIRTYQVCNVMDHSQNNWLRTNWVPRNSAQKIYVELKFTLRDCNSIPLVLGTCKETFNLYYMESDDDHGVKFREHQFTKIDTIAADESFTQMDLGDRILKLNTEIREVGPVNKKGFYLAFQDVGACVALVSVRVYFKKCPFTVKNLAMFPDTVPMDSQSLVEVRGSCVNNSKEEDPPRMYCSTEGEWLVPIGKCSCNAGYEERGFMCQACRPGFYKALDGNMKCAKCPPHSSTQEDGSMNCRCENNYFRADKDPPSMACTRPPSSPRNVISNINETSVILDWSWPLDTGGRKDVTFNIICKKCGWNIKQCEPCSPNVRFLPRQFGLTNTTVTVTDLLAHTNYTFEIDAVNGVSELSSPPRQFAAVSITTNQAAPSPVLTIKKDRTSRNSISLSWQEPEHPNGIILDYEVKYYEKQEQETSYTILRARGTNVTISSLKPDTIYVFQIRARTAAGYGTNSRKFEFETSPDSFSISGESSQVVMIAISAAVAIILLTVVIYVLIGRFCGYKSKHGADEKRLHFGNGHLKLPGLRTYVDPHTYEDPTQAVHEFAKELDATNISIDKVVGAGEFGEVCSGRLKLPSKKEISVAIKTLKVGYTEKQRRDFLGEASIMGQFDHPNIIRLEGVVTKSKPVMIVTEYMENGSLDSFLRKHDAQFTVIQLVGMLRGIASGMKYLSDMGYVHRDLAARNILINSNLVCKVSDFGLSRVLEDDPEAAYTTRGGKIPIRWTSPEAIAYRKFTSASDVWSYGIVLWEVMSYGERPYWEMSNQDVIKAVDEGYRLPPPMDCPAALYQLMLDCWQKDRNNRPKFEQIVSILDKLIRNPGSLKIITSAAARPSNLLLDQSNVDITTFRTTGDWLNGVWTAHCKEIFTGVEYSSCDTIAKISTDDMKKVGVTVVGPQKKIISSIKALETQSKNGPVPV
The note with it: at 0.1 µM.

Experiment [7] has as its target T1, Ephrin type-A receptor 3 (Homo sapiens). The note with it: at 1 µM.
The target of experiment [8] is Ephrin type-A receptor 4 (Homo sapiens) (UniProt P54764). The note with it: at 0.1 µM.
Experiment [9] has the same target. The note with it: at 1 µM.
The target of experiment [10] is T2, Ephrin type-B receptor 2 (Homo sapiens) (UniProt P29323).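 Also: reported as mean inhibition of EPHB2, from the GSK PKIS dataset.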
T2 sequence (whole entry): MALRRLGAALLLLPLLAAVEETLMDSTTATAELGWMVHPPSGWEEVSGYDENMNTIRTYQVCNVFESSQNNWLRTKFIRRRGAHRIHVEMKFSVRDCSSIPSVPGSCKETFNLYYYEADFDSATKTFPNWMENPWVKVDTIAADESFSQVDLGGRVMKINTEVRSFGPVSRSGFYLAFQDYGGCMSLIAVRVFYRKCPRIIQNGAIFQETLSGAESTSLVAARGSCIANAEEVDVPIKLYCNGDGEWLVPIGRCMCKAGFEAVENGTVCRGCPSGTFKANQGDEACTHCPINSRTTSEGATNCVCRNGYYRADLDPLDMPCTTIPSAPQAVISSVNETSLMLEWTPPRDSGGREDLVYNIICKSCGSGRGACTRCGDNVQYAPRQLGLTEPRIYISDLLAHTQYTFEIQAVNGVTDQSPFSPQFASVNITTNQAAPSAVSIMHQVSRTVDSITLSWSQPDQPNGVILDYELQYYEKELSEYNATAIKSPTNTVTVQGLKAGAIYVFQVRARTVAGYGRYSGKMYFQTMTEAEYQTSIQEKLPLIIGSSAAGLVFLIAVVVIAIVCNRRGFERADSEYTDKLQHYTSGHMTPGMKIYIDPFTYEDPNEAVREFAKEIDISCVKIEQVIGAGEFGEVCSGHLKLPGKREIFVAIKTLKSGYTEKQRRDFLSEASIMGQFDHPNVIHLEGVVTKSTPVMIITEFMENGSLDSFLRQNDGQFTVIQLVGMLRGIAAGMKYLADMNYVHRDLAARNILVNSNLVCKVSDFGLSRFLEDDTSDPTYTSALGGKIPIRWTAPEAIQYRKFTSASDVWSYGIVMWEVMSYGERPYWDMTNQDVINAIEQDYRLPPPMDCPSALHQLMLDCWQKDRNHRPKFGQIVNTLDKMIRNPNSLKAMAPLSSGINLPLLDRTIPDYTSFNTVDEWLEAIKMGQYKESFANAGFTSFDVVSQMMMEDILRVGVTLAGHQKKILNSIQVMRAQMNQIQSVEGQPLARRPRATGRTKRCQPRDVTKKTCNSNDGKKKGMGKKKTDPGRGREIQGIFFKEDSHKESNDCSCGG
To be noted: at 0.1 µM.

Chain of Epidermal growth factor receptor (Homo sapiens), P00533 [T790M] (P00533 whole entry T790M): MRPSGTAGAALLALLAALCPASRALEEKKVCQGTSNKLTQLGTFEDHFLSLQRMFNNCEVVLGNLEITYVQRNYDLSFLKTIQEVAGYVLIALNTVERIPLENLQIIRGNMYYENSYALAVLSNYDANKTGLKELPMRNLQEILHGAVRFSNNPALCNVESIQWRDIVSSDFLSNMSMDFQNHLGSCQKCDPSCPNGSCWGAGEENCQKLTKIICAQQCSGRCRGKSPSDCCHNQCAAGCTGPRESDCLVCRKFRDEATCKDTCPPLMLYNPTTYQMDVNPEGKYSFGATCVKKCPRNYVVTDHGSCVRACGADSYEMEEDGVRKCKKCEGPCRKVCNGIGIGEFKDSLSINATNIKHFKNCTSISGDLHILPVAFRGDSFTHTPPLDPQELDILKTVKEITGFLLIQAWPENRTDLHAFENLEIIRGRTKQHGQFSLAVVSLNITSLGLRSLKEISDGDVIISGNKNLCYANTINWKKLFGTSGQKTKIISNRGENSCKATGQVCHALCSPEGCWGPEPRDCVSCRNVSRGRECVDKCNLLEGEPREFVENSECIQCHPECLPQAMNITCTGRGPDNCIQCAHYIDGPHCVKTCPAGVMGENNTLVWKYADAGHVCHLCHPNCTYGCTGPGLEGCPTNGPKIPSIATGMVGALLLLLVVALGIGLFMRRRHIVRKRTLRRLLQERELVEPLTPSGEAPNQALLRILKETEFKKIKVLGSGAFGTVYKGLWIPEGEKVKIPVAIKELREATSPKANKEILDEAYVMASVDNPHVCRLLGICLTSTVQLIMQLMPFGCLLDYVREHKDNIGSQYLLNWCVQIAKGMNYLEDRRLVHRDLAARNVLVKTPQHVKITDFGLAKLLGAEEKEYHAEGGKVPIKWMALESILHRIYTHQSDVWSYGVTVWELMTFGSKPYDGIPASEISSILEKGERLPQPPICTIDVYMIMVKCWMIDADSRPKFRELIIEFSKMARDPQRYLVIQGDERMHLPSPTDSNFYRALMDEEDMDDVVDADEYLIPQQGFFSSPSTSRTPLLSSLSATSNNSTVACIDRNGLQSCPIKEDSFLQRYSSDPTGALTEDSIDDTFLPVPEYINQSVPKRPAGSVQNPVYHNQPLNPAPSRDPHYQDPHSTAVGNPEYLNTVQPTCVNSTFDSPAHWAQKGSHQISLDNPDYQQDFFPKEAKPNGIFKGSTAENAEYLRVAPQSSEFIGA
Chain of Epidermal growth factor receptor (Homo sapiens), P00533 [L858R,T790M] (P00533 whole entry T790M/L858R, looked up): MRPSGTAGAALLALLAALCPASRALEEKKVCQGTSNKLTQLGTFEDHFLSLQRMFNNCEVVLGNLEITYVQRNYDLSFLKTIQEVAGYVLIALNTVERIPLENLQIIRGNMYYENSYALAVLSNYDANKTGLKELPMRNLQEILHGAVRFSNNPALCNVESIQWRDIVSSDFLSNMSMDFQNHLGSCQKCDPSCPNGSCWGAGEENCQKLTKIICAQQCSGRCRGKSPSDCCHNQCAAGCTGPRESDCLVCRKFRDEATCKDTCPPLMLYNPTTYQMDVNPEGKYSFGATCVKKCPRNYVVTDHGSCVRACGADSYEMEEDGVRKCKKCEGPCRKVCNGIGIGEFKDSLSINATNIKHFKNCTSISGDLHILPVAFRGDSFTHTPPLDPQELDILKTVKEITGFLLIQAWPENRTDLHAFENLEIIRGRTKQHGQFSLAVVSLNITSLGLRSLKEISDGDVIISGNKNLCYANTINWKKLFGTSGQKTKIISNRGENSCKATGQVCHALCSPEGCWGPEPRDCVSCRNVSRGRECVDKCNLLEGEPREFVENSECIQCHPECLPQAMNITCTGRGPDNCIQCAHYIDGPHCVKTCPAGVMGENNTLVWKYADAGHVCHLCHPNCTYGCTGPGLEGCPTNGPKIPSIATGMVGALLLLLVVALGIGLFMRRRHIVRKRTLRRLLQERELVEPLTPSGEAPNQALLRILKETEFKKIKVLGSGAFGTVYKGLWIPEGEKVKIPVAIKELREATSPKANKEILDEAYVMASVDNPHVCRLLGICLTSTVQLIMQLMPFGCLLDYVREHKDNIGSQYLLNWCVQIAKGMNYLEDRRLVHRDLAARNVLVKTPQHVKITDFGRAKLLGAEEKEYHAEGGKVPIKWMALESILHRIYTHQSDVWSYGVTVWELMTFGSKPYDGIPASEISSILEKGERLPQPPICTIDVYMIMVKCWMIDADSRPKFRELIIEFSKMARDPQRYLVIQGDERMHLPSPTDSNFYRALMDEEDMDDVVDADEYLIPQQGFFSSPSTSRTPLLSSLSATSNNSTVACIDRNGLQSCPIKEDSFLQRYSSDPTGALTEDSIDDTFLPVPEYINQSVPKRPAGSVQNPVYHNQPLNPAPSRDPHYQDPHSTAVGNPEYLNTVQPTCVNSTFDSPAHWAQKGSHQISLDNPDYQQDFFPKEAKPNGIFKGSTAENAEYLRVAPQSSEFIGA
Chain of Ephrin type-A receptor 2 (Homo sapiens) (P29317 whole entry): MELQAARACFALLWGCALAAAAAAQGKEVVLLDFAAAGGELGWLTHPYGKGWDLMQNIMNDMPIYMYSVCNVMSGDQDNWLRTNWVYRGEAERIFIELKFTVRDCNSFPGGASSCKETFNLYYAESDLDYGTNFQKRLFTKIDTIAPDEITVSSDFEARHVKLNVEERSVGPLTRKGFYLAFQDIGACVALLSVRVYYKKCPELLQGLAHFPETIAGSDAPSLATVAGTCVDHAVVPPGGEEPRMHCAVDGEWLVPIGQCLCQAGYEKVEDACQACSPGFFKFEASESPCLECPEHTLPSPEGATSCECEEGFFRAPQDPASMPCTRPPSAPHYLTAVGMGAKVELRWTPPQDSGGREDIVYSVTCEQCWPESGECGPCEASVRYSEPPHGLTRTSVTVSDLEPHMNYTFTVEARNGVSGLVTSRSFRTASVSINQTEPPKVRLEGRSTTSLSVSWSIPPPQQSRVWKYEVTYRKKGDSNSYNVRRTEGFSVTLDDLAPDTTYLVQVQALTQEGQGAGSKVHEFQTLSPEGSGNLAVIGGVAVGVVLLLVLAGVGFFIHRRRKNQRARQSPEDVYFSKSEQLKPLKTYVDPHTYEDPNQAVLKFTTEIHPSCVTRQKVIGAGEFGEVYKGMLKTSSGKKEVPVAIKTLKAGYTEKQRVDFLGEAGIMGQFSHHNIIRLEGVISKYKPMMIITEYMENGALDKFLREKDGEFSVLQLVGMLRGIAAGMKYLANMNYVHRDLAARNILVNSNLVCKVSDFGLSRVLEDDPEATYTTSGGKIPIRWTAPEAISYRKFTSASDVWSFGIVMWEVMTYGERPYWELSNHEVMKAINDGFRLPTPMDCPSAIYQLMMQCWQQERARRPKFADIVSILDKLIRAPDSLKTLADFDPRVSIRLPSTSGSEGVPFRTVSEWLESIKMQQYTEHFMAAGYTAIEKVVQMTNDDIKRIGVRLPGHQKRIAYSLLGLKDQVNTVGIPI
Chain of Ephrin type-A receptor 4 (Homo sapiens) (P54764 whole entry): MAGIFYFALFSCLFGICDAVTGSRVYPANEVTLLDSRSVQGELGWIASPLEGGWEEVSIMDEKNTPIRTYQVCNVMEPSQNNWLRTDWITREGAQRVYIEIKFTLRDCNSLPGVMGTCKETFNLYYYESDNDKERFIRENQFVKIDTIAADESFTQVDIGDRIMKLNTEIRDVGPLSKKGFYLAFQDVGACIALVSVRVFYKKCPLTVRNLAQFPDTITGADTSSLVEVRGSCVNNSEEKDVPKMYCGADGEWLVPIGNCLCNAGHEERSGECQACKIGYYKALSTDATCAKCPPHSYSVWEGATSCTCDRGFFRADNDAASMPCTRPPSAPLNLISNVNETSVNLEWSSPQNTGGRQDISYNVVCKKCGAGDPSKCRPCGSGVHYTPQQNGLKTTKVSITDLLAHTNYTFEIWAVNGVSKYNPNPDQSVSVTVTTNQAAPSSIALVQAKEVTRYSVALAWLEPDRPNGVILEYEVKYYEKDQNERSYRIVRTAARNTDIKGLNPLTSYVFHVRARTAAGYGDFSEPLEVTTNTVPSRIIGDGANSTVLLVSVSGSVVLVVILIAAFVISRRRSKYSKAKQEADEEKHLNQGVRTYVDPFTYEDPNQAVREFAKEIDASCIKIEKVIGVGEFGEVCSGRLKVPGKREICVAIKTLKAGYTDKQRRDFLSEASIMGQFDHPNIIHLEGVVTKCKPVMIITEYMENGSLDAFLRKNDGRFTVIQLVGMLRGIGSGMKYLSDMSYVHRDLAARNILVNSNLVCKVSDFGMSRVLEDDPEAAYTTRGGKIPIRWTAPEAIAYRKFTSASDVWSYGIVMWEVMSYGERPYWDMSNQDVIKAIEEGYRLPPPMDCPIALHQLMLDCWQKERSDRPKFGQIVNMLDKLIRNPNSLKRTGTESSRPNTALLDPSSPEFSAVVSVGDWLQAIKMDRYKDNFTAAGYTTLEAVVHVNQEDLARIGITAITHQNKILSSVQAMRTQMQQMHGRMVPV

On to `NC(=O)c1cccc(Nc2nccc(Nc3cccc4[nH]ncc34)n2)c1`, for which the inhibition was -2.41% in experiment [1]; -5.66% in [2]; 8.31% in experiment [3]; 7.85% in experiment [4]; 53.6% in [5]; 40.2% in experiment [6]. Besides, the inhibition in [7] amounted to 72.9%; in [8], 31%; in experiment [9] it was 81.1%; in [10], 30.4%.

As for `CC(=O)Nc1cccc(C#Cc2cncnc2Nc2ccc(OCc3cccc(F)c3)c(Cl)c2)n1`, the inhibition was 9.1% in experiment [1]; -2.43% in [2]; 3.75% in [3]; 2.75% in [4]; 1.53% in [5]; 0.44% in experiment [6]. For the same molecule, the inhibition is 0.58% in experiment [7], 1.13% in [8], 5.16% in experiment [9] and -1.46% in [10].

Turning to `COc1cc2ncn(-c3cc(O[C@@H](C)c4ccccc4Cl)c(C(N)=O)s3)c2cc1OC`, the inhibition was found to be 2.06% in experiment [1]; 1.8% in experiment [2]; 5.2% in [3]; 1.55% in experiment [4]; 1.17% in experiment [5]; 1.7% in [6]. For the same molecule, the inhibition in [7] is 6.21%; in [8], 6.22%; in experiment [9] it was 14.2%; in experiment [10] it was 7.76%.

Turning to `COc1ccc(-c2ccncc2)cc1C(N)=O`, the inhibition was determined as 2.61% in experiment [1]; 3.26% in experiment [2]; 3.22% in experiment [3]; 0.83% in experiment [4]; 0.98% in experiment [5]; 2.75% in experiment [6]. Further, the inhibition in experiment [7] stood at 4.65%; in [8] it was 6.67%; in experiment [9] it was 8.05%; in experiment [10], 5.39%.

For `COc1cc2ncn(-c3cc(OCc4ccccc4Cl)c(C(N)=O)s3)c2cc1OC`, the inhibition in experiment [1] was 0.02%; in experiment [2], -1.12%; in experiment [3], 1.19%; in experiment [4], -2.86%; in experiment [5], -1.31%; in [6] it was -1.62%. Besides, the inhibition in [7] came to 0.98%; in [8], 0.5%; in experiment [9] it was 7.32%; in [10], 2%.

As for `Cc1nn(C)c2cc(N(C)c3ccnc(Nc4cccc(S(N)(=O)=O)c4)n3)ccc12`, the inhibition in [1] turned out to be 7.49%; in experiment [2] it was 1.34%; in [3] it was 12.7%; in experiment [4] it was 1.28%; in [5], 18.6%; in [6] it was 6.82%. The inhibition turned out to be 16.5% in experiment [7], 12.2% in experiment [8], 43.7% in experiment [9] and 7.61% in experiment [10].

With `CS(=O)(=O)Nc1ccc(N/C=C2\C(=O)Nc3ccccc32)cc1`, the inhibition is -1.95% in [1]; 0.26% in [2]; -4.58% in [3]; -2.34% in experiment [4]; -1.5% in [5]; -5.95% in experiment [6]. Further, the inhibition is -4.36% in experiment [7], -6.81% in [8], -2.53% in [9] and -6.42% in experiment [10].

`[O-][S+]1CCN(Cc2ccc(-c3ccc4ncnc(Nc5ccc(OCc6ccccc6)c(F)c5)c4c3)o2)CC1`: the inhibition in experiment [1] is 10.7%; in experiment [2], 3.03%; in experiment [3], 0.99%; in experiment [4] it was 0.8%; in experiment [5] it was -0.21%; in [6], 4.64%. In addition, the inhibition was 4.32% in [7], 4.58% in experiment [8], -1.51% in [9] and 4.14% in [10].

As to `CCn1c(-c2nonc2N)nc2c(C#CC(C)(C)O)nc(OC[C@@H](N)c3ccccc3)cc21`, the inhibition in experiment [1] was -1.79%; in experiment [2], -0.23%; in experiment [3], 0.54%; in experiment [4], -1.19%; in experiment [5] it was 0.2%; in [6] it was -1.62%. The inhibition in experiment [7] was 7.71%; in experiment [8], -5.47%; in experiment [9] it was 6.31%; in experiment [10] it was 5%.

Take `COc1ccc2cc(-c3c(-c4ccncc4)nc(-c4ccc([S+](C)[O-])cc4)n3C)ccc2c1` (stereo not given): the inhibition in experiment [1] is -0.54%; in [2], 1.75%; in experiment [3], 0.88%; in [4] it was 1.69%; in experiment [5] it was 1.61%; in [6], 3.89%. The inhibition in [7] is 5.2%; in experiment [8], -2.82%; in experiment [9] it was 8.03%; in [10], 3.58%.

For `Fc1cccc(COc2ccc(Nc3ncnc4cc(-c5ccc[nH]5)sc34)cc2Cl)c1`, the inhibition is 2.62% in experiment [1]; -2.38% in [2]; 0.3% in experiment [3]; -6.71% in [4]; -6.16% in experiment [5]; -1.97% in experiment [6]. The inhibition was -0.94% in [7], 5.45% in experiment [8], 6.22% in experiment [9] and 1.52% in experiment [10].

`NS(=O)(=O)c1ccc(N/N=C2\C(=O)Nc3ccc(C(=O)NCCc4c[nH]cn4)cc32)cc1`: the inhibition in experiment [1] is 1.79%; in [2] it was 3.11%; in experiment [3] it was 5.71%; in experiment [4], 1.93%; in experiment [5] it was 1.88%; in experiment [6] it was 7.18%. Moreover, the inhibition in experiment [7] was determined as 8.06%; in [8], 10.7%; in experiment [9] it was 16.3%; in [10], 11.4%.

In the case of `CCn1c(-c2nonc2N)nc2cncc(C(=O)N3CCNCC3)c21`, the inhibition was determined as 3.72% in [1]; 0.98% in experiment [2]; 3.56% in [3]; 1.29% in [4]; 1.16% in [5]; 3.57% in [6]. For the same molecule, the inhibition came out at 2.79% in experiment [7], 9.14% in [8], 11.3% in experiment [9] and 10.1% in experiment [10].

Consider `CCn1c(-c2nonc2N)nc2cncc(C(=O)N3CC[C@H](N)C3)c21`, for which the inhibition was 3.15% in experiment [1]; 1.56% in experiment [2]; 1.95% in experiment [3]; -0.29% in experiment [4]; -0.49% in experiment [5]; 4.99% in experiment [6]. The inhibition in experiment [7] worked out at 5.74%; in [8], 9.5%; in [9], 10%; in experiment [10] it was 5.01%.

In the case of `CS(=O)(=O)CCNCc1ccc(-c2ccc3ncnc(Nc4ccc(OCc5cccc(F)c5)c(C(F)(F)F)c4)c3c2)o1`, the inhibition is 3.43% in experiment [1]; -0.63% in [2]; -1.62% in [3]; 0.17% in experiment [4]; 1.21% in experiment [5]; 3.24% in [6]. Further, the inhibition in [7] came to 1.95%; in experiment [8], 8.08%; in experiment [9] it was 6.97%; in experiment [10] it was 4.21%.

With `CS(=O)(=O)CCN(CC#N)Cc1ccc(-c2ccc3ncnc(Nc4ccc(OCc5cccc(F)c5)c(Cl)c4)c3c2)o1`, the inhibition in [1] is 5.17%; in experiment [2], -1.28%; in experiment [3], 0.73%; in [4], -5.85%; in experiment [5], -5.32%; in [6] it was -2.74%. Moreover, the inhibition is -2.11% in experiment [7], 1.75% in [8], 5.59% in experiment [9] and 6.06% in experiment [10].

As to `NCc1ccc(-c2nc(-c3ccc(Cl)c(O)c3)c(-c3ccncc3)[nH]2)cc1`, the inhibition in [1] came out at 0.46%; in [2], 0.24%; in [3], 5.04%; in [4], 2.14%; in experiment [5], 8.19%; in experiment [6], 3.13%. Further, the inhibition in experiment [7] was 2.67%; in [8], 4.74%; in experiment [9] it was 21.9%; in experiment [10] it was -0.39%.
